Test results published in PubChem BioAssay (Tox21).
Values joined by “and” are separate entries in the source; they are usually repeats but may differ in a detail not shown here. Identical values can stand only once. Results filed as inconclusive are left out. Entries that show only a call come without a potency. More than one record can exist for a structure, and the calls need not agree. Active and inactive are the calls of the source. Unless noted, calls come from the whole dose curve; as a rule, active = well fitted curve in the direction sought with a large enough effect in the repeat runs; inconclusive = weak or mixed curves; inactive = no such curve, though single readings can be large; an effect the other way counts as inactive or inconclusive.

Columns and labels:
[1] = qHTS assay to identify small molecule antagonists of the thyroid receptor (TR) signaling pathway - cell viability counter screen (AID 743064); note: nearly all actives have a fitted effect of over 50% in size
Procedure, shortened: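 Plate GH3.TRE-Luc cells; incubate 4 h at 37 °C; add compound, then T3 to 1 nM final; incubate 23.5 h; add CellTiter-Fluor; incubate 30 min at 37 °C, 5% CO2; read fluorescence.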

[2] = tested on: thyroid hormone receptor (rat, GH3 cells); assay: qHTS assay to identify small molecule agonists of the thyroid receptor (TR) signaling pathway (AID 743066; calls by dose curve; note: potency is the fitted concentration of half-maximal effect)
[3] = molecular target: Estrogen receptor (Homo sapiens) (UniProt P03372); assay: qHTS assay to identify small molecule antagonists of the estrogen receptor alpha (ER-alpha) signaling pathway (AID 743069; active = well fitted curve in the direction sought with a large enough effect in the signal ratio in the repeat runs, not every such curve was filed as active; the % refers to the signal ratio)
Sequence of Estrogen receptor (Homo sapiens) (P03372 whole entry, looked up): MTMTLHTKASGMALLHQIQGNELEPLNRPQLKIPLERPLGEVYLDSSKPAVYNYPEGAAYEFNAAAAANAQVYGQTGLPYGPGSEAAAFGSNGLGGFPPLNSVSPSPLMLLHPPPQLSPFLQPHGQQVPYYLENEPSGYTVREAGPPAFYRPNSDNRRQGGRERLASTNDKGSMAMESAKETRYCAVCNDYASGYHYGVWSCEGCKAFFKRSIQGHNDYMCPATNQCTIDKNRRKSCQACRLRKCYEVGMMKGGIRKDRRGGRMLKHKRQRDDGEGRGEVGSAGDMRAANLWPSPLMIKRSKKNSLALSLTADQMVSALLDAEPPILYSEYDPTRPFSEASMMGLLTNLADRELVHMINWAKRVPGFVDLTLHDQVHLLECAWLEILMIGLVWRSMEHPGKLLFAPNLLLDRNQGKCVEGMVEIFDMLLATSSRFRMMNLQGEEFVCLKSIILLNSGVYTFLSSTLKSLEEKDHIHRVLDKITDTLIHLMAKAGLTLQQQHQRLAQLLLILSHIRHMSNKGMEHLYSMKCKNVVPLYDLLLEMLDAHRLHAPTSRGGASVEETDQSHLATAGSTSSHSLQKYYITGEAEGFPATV
Procedure, shortened: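 Fluorescence intensity from a beta-lactamase FRET substrate served as the read-out. Cells: HEK293 with stably integrated ER-alpha-UAS-bla reporter. Agonist 17beta-estradiol was co-added with compounds; incubation 18 hr at 37C, substrate 2 hr at room temperature.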

[4] = qHTS assay to identify small molecule antagonists of the estrogen receptor alpha (ER-alpha) signaling pathway - cell viability counter screen (AID 743074; calls by dose curve; note: nearly all actives have a fitted effect of over 45% in size)
[5] = molecular target: Estrogen receptor (Homo sapiens) (UniProt P03372); assay: qHTS assay to identify small molecule agonists of the estrogen receptor alpha (ER-alpha) signaling pathway (AID 743075; calls by dose curve)
[6] = molecular target: Estrogen receptor (Homo sapiens) (UniProt P03372); assay: qHTS assay to identify small molecule agonists of the estrogen receptor alpha (ER-alpha) signaling pathway using the BG1 cell line (AID 743079); note: nearly all actives have a fitted effect of over 20% in size; note: potency is the fitted concentration of half-maximal effect
[7] = qHTS assay to identify small molecule antagonists of the estrogen receptor alpha (ER-alpha) signaling pathway using the BG1 cell line (AID 743080; calls by dose curve;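 note: BG1 cells stimulated with 17beta-estradiol alongside compound; series mostly up to about 70 µM; nearly all actives have a fitted effect of over 25% in size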)
Procedure, shortened: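 After 5 days in phenol-red-free 10% charcoal-stripped FBS medium, BG1-Luc-4E2 cells were seeded, left 24 h at 37 C, co-treated with compounds and 17beta-estradiol for 21.5 h, then assayed for viability and luciferase.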

[8] = qHTS assay to identify small molecule antagonists of the estrogen receptor alpha (ER-alpha) signaling pathway using the BG1 cell line - cell viability counter screen (AID 743081);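 note: compound given together with 17beta-estradiol as the ER stimulus; series mostly up to about 70 µM; nearly all actives have a fitted effect of over 45% in size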
[9] = molecular target: Aromatase (Homo sapiens) (UniProt P11511); assay: qHTS assay to identify aromatase inhibitors (AID 743083); note: series mostly up to about 70 µM; nearly all actives have a fitted effect of over 55% in size
Sequence of Aromatase (Homo sapiens) (P11511 whole entry, looked up): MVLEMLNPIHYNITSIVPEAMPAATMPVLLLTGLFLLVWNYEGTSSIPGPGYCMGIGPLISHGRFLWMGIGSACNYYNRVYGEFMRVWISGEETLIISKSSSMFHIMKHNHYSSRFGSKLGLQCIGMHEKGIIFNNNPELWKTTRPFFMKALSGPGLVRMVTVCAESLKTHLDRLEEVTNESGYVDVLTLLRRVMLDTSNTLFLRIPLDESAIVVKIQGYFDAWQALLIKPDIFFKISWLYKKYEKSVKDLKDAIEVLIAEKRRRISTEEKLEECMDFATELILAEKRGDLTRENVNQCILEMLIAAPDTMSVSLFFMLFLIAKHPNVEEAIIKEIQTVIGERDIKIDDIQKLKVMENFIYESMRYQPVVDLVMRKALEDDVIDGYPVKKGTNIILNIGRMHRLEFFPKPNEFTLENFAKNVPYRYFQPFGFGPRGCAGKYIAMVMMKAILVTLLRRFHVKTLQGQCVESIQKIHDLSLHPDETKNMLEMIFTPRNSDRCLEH

[10] = qHTS assay to identify aromatase inhibitors - cell viability counter screen (AID 743084);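 note: cells stimulated with testosterone during compound exposure; nearly all actives have a fitted effect of over 55% in size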
[11] = molecular target: Aryl hydrocarbon receptor (Homo sapiens) (UniProt P35869); assay: qHTS assay to identify small molecule that activate the aryl hydrocarbon receptor (AhR) signaling pathway (AID 743085); note: nearly all actives have a fitted effect of over 15% in size; note: potency is the fitted concentration of half-maximal effect;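 for activation: HG2L7.5c1 human HepG2 liver cells with stably integrated DRE-driven firefly reporter; series mostly up to about 70 µM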
Sequence of Aryl hydrocarbon receptor (Homo sapiens) (P35869 whole entry, looked up): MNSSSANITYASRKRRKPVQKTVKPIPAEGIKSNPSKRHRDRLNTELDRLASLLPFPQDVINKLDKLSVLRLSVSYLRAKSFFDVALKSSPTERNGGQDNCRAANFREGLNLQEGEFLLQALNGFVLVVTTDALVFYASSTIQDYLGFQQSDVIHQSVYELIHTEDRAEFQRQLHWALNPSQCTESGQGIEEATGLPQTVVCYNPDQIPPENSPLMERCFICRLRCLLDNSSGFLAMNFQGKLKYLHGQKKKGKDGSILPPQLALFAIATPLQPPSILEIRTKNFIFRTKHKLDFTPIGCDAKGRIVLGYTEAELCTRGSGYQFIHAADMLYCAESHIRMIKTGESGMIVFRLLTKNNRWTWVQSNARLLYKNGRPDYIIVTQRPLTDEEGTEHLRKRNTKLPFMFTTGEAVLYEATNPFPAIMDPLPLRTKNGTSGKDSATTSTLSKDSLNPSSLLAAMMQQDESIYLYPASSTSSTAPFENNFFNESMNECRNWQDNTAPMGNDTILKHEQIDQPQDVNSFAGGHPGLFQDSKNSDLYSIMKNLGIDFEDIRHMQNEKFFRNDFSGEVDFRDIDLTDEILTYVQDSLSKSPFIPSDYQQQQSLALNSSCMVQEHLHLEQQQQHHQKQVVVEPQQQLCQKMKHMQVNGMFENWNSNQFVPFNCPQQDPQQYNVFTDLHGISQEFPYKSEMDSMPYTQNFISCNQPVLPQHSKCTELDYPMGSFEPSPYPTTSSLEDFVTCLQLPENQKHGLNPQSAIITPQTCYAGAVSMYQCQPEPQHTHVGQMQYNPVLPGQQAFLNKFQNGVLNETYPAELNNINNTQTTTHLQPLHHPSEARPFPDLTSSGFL
Procedure, shortened: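 Steps: seed HepG2-AhR-luc cells; allow 5 h at 37C; pin-transfer test compound or vehicle; incubate 24 h at 37C; add viability dye (30 min, 37C) and read fluorescence; add luciferase substrate (30 min, RT) and read luminescence.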

[12] = qHTS assay to identify small molecule that activate the aryl hydrocarbon receptor (AhR) signaling pathway - cell viability counter screen (AID 743086);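 note: HepG2 liver cells carrying the AhR DRE luciferase reporter; series mostly up to about 70 µM; nearly all actives have a fitted effect of over 45% in size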
Procedure, shortened: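 Cytotoxicity counter screen: CellTiter-Fluor signal (30 min, 37 C) in 4000 HepG2 cells/well carrying the DRE-luciferase reporter, following 24 h compound exposure at 37 C.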

[13] = molecular target: Peroxisome proliferator-activated receptor gamma (Homo sapiens) (UniProt P37231); assay: qHTS assay to identify small molecule antagonists of the peroxisome proliferator-activated receptor gamma (PPARg) signaling pathway (AID 743191; calls by dose curve; note: series mostly up to about 63 µM; nearly all actives have a fitted effect of over 30% in size)
Sequence of Peroxisome proliferator-activated receptor gamma (Homo sapiens) (P37231 whole entry, looked up): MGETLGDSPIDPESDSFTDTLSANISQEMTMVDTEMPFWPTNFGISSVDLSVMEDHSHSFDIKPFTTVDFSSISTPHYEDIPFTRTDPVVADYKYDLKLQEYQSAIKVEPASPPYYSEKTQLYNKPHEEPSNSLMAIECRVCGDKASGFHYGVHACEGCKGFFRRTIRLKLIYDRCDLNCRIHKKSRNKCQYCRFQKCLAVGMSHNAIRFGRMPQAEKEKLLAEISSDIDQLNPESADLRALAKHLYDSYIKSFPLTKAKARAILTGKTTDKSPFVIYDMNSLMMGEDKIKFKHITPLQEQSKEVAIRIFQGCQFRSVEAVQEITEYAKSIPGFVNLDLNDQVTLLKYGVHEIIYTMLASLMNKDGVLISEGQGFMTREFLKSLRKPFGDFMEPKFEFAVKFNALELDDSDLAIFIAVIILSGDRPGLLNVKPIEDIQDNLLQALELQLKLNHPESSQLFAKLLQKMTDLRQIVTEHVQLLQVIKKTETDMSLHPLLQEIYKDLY
Procedure, shortened: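 Beta-lactamase reporter under UAS control in HEK293H PPARg-bla cells; compound treatment 17 h at 37C. Read-out: fluorescence intensity after 1 h room-temperature incubation with LiveBLAzer B/G FRET substrate.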

[14] = qHTS assay to identify small molecule antagonists of the peroxisome proliferator-activated receptor gamma (PPARg) signaling pathway - cell viability counter screen (AID 743194); note: nearly all actives have a fitted effect of over 55% in size
Procedure, shortened: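 Viability was measured as CellTiter-Glo luminescence in GeneBLAzer PPARg UAS-bla HEK293H cells. These cells had been exposed 17 h at 37 C to compounds together with rosiglitazone at 50 nM final, with the beta-lactamase readout taken in the same wells.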

[15] = qHTS assay for small molecule agonists of the antioxidant response element (ARE) signaling pathway (AID 743202; active = well fitted activation curve with a large enough effect in the signal ratio in the repeat runs, not every such curve was filed as active; the % refers to the signal ratio)
Procedure, shortened: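 Beta-lactamase reporter activity, read as fluorescence intensity, reflects ARE/Nrf2 pathway induction in HepG2 cells after 16 h compound exposure at 37 C; substrate loading was 2 h at room temperature.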

[16] = qHTS assay for small molecule agonists of the antioxidant response element (ARE) signaling pathway - cell viability counter screen (AID 743203; calls by dose curve; note: nearly all actives have a fitted effect of over 55% in size)
Procedure, shortened: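 Viability counter screen: CellTiter-Glo luminescence, read after 30 min at room temperature, in ARE-bla HepG2 wells. Compound exposure lasted 16 h at 37C/5% CO2, following a 5 h pre-incubation of the cells after plating.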

[17] = qHTS assay for small molecule activators of the heat shock response signaling pathway - cell viability counter screen (AID 743209); note: nearly all actives have a fitted effect of over 50% in size
Procedure, shortened: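 Cytotoxicity counter screen run in the same wells as the heat-shock bla reporter assay: HeLa HSE-bla cells, 5 h compound exposure at 37 C, viability read by CellTiter-Glo luminescence.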

[18] = qHTS assay for small molecule activators of the heat shock response signaling pathway (AID 743210; active = well fitted activation curve with a large enough effect in the signal ratio in the repeat runs, with a control signal flat, not every such curve was filed as active; the % refers to the signal ratio; note: potency is the fitted concentration of half-maximal effect;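 for activation: HeLa cells with beta-lactamase reporter driven by heat shock elements; series mostly up to about 63 µM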)
Procedure, shortened: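 Fluorescence from a cleaved B/G FRET substrate (2.5 h, room temp) reports HSE-driven beta-lactamase in HeLa cells treated 5 h at 37 C with DMSO-dissolved compounds.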

[19] = qHTS assay to identify small molecule antagonists of the thyroid receptor (TR) signaling pathway (AID 743065)
Procedure, shortened: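 Antagonism measured as loss of luciferase signal in GH3 cells stably carrying a TRE-luciferase reporter, co-treated with compound and T3 (1 nM final) for 23.5 h at 37 C. Viability was read in the same well by CellTiter-Fluor.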

[20] = molecular target: Peroxisome proliferator-activated receptor gamma (Homo sapiens) (UniProt P37231); assay: qHTS assay to identify small molecule agonists of the peroxisome proliferator-activated receptor gamma (PPARg) signaling pathway (AID 743094; active = well fitted activation curve with a large enough effect in the signal ratio in the repeat runs, not every such curve was filed as active; the % refers to the signal ratio)
Procedure, shortened: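 Agonist activity was taken from a beta-lactamase reporter (FRET substrate, 1 h at room temperature) in HEK293H cells carrying a PPARg UAS-bla construct. Compounds in DMSO were incubated 17 h at 37C after a 5 h cell pre-incubation.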

Cc1cc(Cl)ccc1OC(C)C(=O)O (stereo unspecified)
Potency [1]: inactive
Potency [2]: inactive
Potency [3]: inactive
outcome [4]: inactive
outcome [5]: inactive
Potency [6]: inactive
outcome [7]: inactive
outcome [8]: inactive
Potency [9]: inactive
Potency [10]: inactive
Potency [11]: inactive
outcome [12]: inactive
Potency [13]: inactive
outcome [14]: inactive
Potency [15]: inactive
Potency [16]: inactive
Potency [17]: inactive
Potency [18]: inactive

ClC(Cl)c1ccccc1
Potency [19]: inactive
Potency [2]: inactive
Potency [3]: inactive
outcome [4]: inactive
outcome [5]: inactive
Potency [6]: inactive
outcome [7]: inactive
outcome [8]: inactive
Potency [9]: inactive
Potency [10]: inactive
Potency [11]: inactive
outcome [12]: inactive
outcome [20]: inactive
Potency [13]: inactive
outcome [14]: inactive
Potency [15]: inactive
Potency [16]: inactive
Potency [17]: inactive
Potency [18]: inactive

CCOP(=S)(OCC)Oc1ccc([N+](=O)[O-])cc1
Potency [1]: inactive
Potency [2]: inactive
outcome [4]: inactive
outcome [8]: inactive
Potency [9]: inactive
Potency [10]: inactive
Potency [11]: 31 µM (active) and 10.6 µM (active)
outcome [12]: inactive
outcome [20]: inactive
Potency [13]: inactive
outcome [14]: inactive
Potency [15]: inactive
Potency [16]: inactive
Potency [17]: inactive
Potency [18]: inactive

COC(C)(C)CCCC(C)C/C=C/C(C)=C/C(=O)OC(C)C (stereo unspecified)
Potency [1]: inactive
Potency [2]: inactive
outcome [4]: inactive
outcome [8]: inactive
Potency [9]: inactive
Potency [10]: inactive
Potency [11]: inactive and 60.1 µM (active)
outcome [12]: inactive
outcome [20]: inactive
Potency [13]: inactive
outcome [14]: inactive
Potency [15]: inactive
Potency [16]: inactive
Potency [17]: inactive

CCOc1ccc(N)cc1
Potency [1]: inactive
Potency [2]: inactive
Potency [3]: inactive
outcome [4]: inactive
outcome [5]: inactive
Potency [6]: inactive
outcome [7]: inactive
outcome [8]: inactive
Potency [9]: inactive
Potency [10]: inactive
Potency [11]: 48.7 µM (active) and inactive
outcome [12]: inactive
outcome [14]: inactive
Potency [16]: inactive
Potency [17]: inactive
Potency [18]: inactive

O=C(O)c1cc(Oc2ccc(C(F)(F)F)cc2Cl)ccc1[N+](=O)[O-]
Potency [1]: inactive
Potency [2]: inactive
outcome [4]: inactive
outcome [8]: inactive
Potency [9]: inactive
Potency [10]: inactive
Potency [11]: inactive
outcome [12]: inactive
outcome [20]: inactive
Potency [13]: inactive
outcome [14]: inactive
Potency [15]: inactive
Potency [16]: inactive
Potency [17]: inactive
Potency [18]: inactive

Clc1cnc(Oc2ccc(Oc3ncc(Cl)cc3Cl)cc2)c(Cl)c1
Potency [1]: inactive
Potency [2]: inactive
outcome [4]: inactive
outcome [8]: inactive
Potency [9]: inactive
Potency [10]: inactive
Potency [11]: inactive
outcome [12]: inactive
outcome [20]: inactive
outcome [14]: inactive
Potency [16]: inactive
Potency [17]: inactive
Potency [18]: inactive

ClCCOCCCl
Potency [1]: inactive
Potency [2]: inactive
outcome [4]: inactive
outcome [8]: inactive
Potency [9]: inactive
Potency [10]: inactive
Potency [11]: inactive
outcome [12]: inactive
outcome [20]: inactive
Potency [13]: inactive
outcome [14]: inactive
Potency [15]: inactive
Potency [16]: inactive
Potency [17]: inactive
Potency [18]: inactive

Sc1ccccc1
Potency [1]: inactive
Potency [2]: inactive
Potency [3]: inactive
outcome [4]: inactive
outcome [5]: inactive
Potency [6]: inactive
outcome [7]: inactive
outcome [8]: inactive
Potency [9]: inactive
Potency [10]: inactive
Potency [11]: inactive
outcome [12]: inactive
outcome [14]: inactive
Potency [15]: inactive
Potency [16]: inactive
Potency [17]: inactive
Potency [18]: 44.3 µM (active) and inactive

CC[N+](=O)[O-]
Potency [1]: inactive
Potency [2]: inactive
outcome [4]: inactive
outcome [8]: inactive
Potency [9]: inactive
Potency [10]: inactive
Potency [11]: inactive
outcome [12]: inactive
outcome [20]: inactive
outcome [14]: inactive
Potency [15]: inactive
Potency [16]: inactive
Potency [17]: inactive
Potency [18]: inactive

Nc1ncc([N+](=O)[O-])s1
Potency [1]: inactive
Potency [2]: inactive
Potency [3]: inactive
outcome [4]: inactive
outcome [5]: inactive
Potency [6]: inactive and 61.1 µM (active)
outcome [7]: inactive
outcome [8]: inactive
Potency [9]: inactive
Potency [10]: inactive
Potency [11]: inactive
outcome [12]: inactive
outcome [20]: inactive
Potency [13]: inactive
outcome [14]: inactive
Potency [15]: inactive
Potency [16]: inactive
Potency [17]: inactive
Potency [18]: inactive

Cc1cc(O)ccc1Cl
Potency [1]: inactive
Potency [2]: inactive and 27.3 µM (active)
Potency [3]: inactive
outcome [4]: inactive
outcome [5]: inactive
Potency [6]: inactive and 62.2 µM (active)
outcome [7]: inactive
outcome [8]: inactive
Potency [9]: inactive
Potency [10]: inactive
Potency [11]: inactive
outcome [12]: inactive
outcome [20]: inactive
Potency [13]: inactive
outcome [14]: inactive
Potency [15]: inactive
Potency [16]: inactive
Potency [17]: inactive
Potency [18]: inactive

CCCCCCCCCCCCCCCCCC(=O)O
Potency [1]: inactive
outcome [4]: inactive
outcome [8]: inactive
Potency [10]: inactive
outcome [12]: inactive
outcome [14]: inactive
Potency [15]: inactive
Potency [16]: inactive
Potency [17]: inactive

C/C=C/c1ccc2c(c1)OCO2
Potency [1]: inactive
Potency [2]: inactive
outcome [4]: inactive
outcome [8]: inactive
Potency [9]: inactive
Potency [10]: inactive
outcome [12]: inactive
outcome [20]: inactive
outcome [14]: inactive
Potency [15]: inactive
Potency [16]: inactive
Potency [17]: inactive
Potency [18]: inactive
